Inconclusive results are not listed. A number with no mark means an inactive call. Active and inactive are the calls of the source. The call rests on the fitted dose curve.
assay: qHTS assay for small molecule agonists of the p53 signaling pathway - cell viability (AID 651633); settings: p53RE-bla HCT-116 viability, ATP luminescence, 16 h; series mostly up to 83.3 µM; activity change, negative = cytotoxicity: at the top concentration; further: nearly all actives have a fitted effect of over 30% in size;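 on activity change, negative = cytotoxicity: p53RE-bla HCT reporter cells with a stable beta-lactamase p53 reporter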
Text: National Center for Advancing Translational Sciences [NCATS]
NIH Chemical Genomics Center [NCGC]
U.S. Environmental Protection Agency [EPA]
National Institutes of Environmental Health Sciences [NIEHS]
National Toxicology Program [NTP]
U.S. Food and Drug Administration [FDA]
p53, a tumor suppressor protein, is activated following cellular insult, including DNA damage and other cellular stresses. The activation of p53 regulates cell fate by inducing DNA repair, cell cycle arrest, apoptosis, or cellular senescence. The activation of p53, therefore, is a good indicator of DNA damage and other cellular stresses. […] The activation of the reporter gene under culture conditions can be detected by fluorescence intensity. This cell line was used to screen the Tox21 compound library in a 1536-well plate format and to identify agonists that activate the p53 signaling pathway.
Tox21 Assay Protocol Summary:
The p53RE-bla cells were dispensed at 4,000 cells/5 ul/well in 1536-well black wall/clear bottom plates using a Multidrop dispenser. After the assay plates were incubated at a 37 C/5% CO2 incubator for 5 hours, 23 nL of compounds dissolved in DMSO, positive controls or DMSO only was transferred to the assay plate by a pin tool. The plates were incubated at 37 C for 16 hours. After 1 uL of LiveBLAzerTM B/G FRET substrate was added using a Flying Reagent Dispenser, the plates were incubated at room temperature for 2 hours, and fluorescence intensity was measured by an Envision plate reader.
For cell viability readout that measures cytotoxicity, 4 ul/well of CellTiter-Glo reagent was added into the assay plates using a Flying Reagent Dispenser. After 30 min incubation at room temperature, the luminescence intensity in the plates was measured using a ViewLux plate reader.
On the % scale 0 is the no-effect control and ±100 the full control effect; potency means the concentration at half of the fitted maximal effect.

| SMILES | activity change, negative = cytotoxicity | Potency |
| --- | --- | --- |
| CCCCCCCCN | 9.93% | – |
| COC(=O)CS | -23.6% | – |
| CC(C)COCC(CN(Cc1ccccc1)c1ccccc1)N1CCCC1 (stereo not given) | – | 11.9 µM (active) |
| Nc1nnc(-c2ccc([N+](=O)[O-])o2)o1 | -13.5% | – |
| O=C=Nc1ccc(Cl)c(Cl)c1 | -15.8% | – |
| CN(C(=O)CN(CCO)CC(=O)N(C)C(C)(C)Cc1ccccc1)C(C)(C)Cc1ccccc1 | -23.7% [at 39.1 µM] | – |
| CCC(=O)OC | 22.7% [at 95.3 µM] | – |
| CC[C@]1(O)C[C@H]2CN(CCc3c([nH]c4ccccc34)[C@@](C(=O)OC)(c3cc4c(cc3OC)N(C=O)[C@H]3[C@@](O)(C(=O)OC)[C@H](OC(C)=O)[C@]5(CC)C=CCN6CC[C@]43[C@@H]65)C2)C1 | 19.8% | – |
| O=C(/C=C/c1ccccc1)OCCc1ccccc1 | 9.01% | – |
| Oc1c(I)cc(I)c2cccnc12 | – | 10.6 µM (active) |
| CCCCCCC(C)(C)C(=O)O | 12.5% | – |
| CCC(OCCCOC)OC(C)=O (stereo not given) | -10.3% [at 95.3 µM] | – |
| CC(C)C(O)(c1ccc(OC(F)(F)F)cc1)c1cncnc1 (stereo not given) | 8.92% | – |
| O=C(O)CCc1nc(-c2ccccc2)c(-c2ccccc2)o1 | 18.2% | – |
| C[C@@H](O)[C@H]1C(=O)N2C(C(=O)O)=C([C@H]3CCCO3)S[C@H]12 | 14.3% | – |
| COc1ccccc1NC(=O)c1cc2ccccc2cc1O | – | 54.5 µM (active) |
| C=CCc1ccccc1OCC(O)CNC(C)C (stereo not given) | 19% | – |
| CC(CCC(=O)O)C(=O)O (stereo not given) | 23.5% | – |
| O=C(O)c1ccc(OCCCOc2ccc(C(=O)O)cc2)cc1 | 21.6% | – |
| CCOC(=O)/C=C/C(=O)OCC | -14% | – |

| SMILES | activity change, negative = cytotoxicity | Potency |
| --- | --- | --- |
| C=COCC(C)C | 3.59% [at 95.3 µM] | – |
| C=Cc1ccc(S(=O)(=O)O)cc1 | – | inactive |
| COc1cc(C(=O)NCCCCCC(=O)O)cc(OC)c1OC | 14.7% | – |
| CCCCCCCCCCCCCCN(CCO)CCO | – | 48.6 µM (active) |
| CN1CCCC(CC2c3ccccc3Sc3ccccc32)C1 (stereo not given) | -23.6% [at 39.1 µM] | – |
| COC(=O)CCS | -12.2% | – |
| COc1cc(N)c(Cl)cc1C(=O)NC1CCN(CCCOc2ccc(F)cc2)CC1OC (stereo not given) | -11.2% [at 39.1 µM] | – |
| CCCCC(CC)CN (stereo not given) | 7.03% [at 95.3 µM] | – |
| CCOc1cccc(-n2cc(C(=O)N3CCN(c4cc(C(=O)O)c5ccccc5c4)CC3)nc2-c2ccc(C)cc2)c1 | – | 20.7 µM (active) |
| CCCCN1CCCC1C(=O)Nc1c(C)cc(C)cc1C (stereo not given) | -8.23% | – |
| C=C(C)[C@@H]1CCC2=CCC[C@@H](C)[C@]2(C)C1 | 5.67% | – |
| OCCN1CCN(CCCN2c3ccccc3Sc3ccc(Cl)cc32)CC1 | -18.9% [at 39.1 µM] | – |
| CN1C(=O)OC(C)(C)C1=O | – | inactive |
| CC1(C)O[C@@H]2C[C@H]3[C@@H]4C[C@H](F)C5=CC(=O)C=C[C@]5(C)[C@H]4[C@@H](O)C[C@]3(C)[C@]2(C(=O)CO)O1 | 10.4% [at 39.1 µM] | – |
| O=C(O)CCCCCCCCCCCBr | -7.36% | – |
| O=C1CCCCCCCCCCOCCCCO1 | -25.9% | – |
| CCC=CC#N | 13% | – |
| CC(C)=CC(=O)C=C(C)C | -14.3% | – |
| O=C(O)c1cccc(-c2noc(-c3ccccc3F)n2)c1 | – | 29.8 µM (active) |
| Nc1cccc2c1CN(C1CCC(=O)NC1=O)C2=O (stereo not given) | 24.8% | – |
